Screening data from PubChem.
Cardio protect – cardioprotection against H2O2-induced cell death, primary screen, uHTS, H9c2 cells, ATPLite luminescence. AID 588492, 2011. protection from H2O2 cell death, % at 20 µM. H9c2 cardiomyocytes, H2O2 injury protection, 2 h. actives 0.63% (n = 360,000);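 active means compounds giving at least 50% protection of heart cells from peroxide-induced death in the single-dose screen, raw or plate-pattern-corrected value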;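 further: 0% = DMSO wells with peroxide and 100% = DMSO wells without peroxide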
CRFBP-R2 block – antagonists of CRF-BP/CRF-R2 complex, primary screen, cell-based, HEK293, calcium dye fluorescence, uHTS. CRF-induced calcium fluorescence. inhibition, % at 11.8 µM. actives 0.59% (n = 350,000). AID 588475, 2011;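 active means inhibition of the ligand-induced calcium signal above about 50% at the single tested concentration, limit read from the data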
PfGluPho inh – PfG6PD enzyme inhibitors, primary screen, biochemical, fluorescence intensity, uHTS; PfGluPho enzyme, NADPH resazurin-diaphorase fluorescence; inhibition, % at 20 µM; actives 0.78% (n = 350,000); glucose-6-phosphate dehydrogenase-6-phosphogluconolactonase (Plasmodium falciparum 3D7);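 active means inhibition reaching at least a set limit at 20 µM in the primary screen, cut at about 59% in these data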;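 further: 0% = DMSO wells with substrate and 100% = DMSO wells lacking glucose-6-phosphate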
FAS TE block – FAS thioesterase domain inhibitors, primary screen, biochemical, fluorescence intensity, uHTS. recombinant FAS-TE, OMFH fluorogenic substrate, fluorescence endpoint. inhibition, % at 15 µM. actives 0.67% (n = 360,000);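 active means compounds whose normalised, plate-corrected inhibition of enzyme fluorescence in the single-dose primary screen is 50% or more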;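 further: 0% = DMSO with enzyme and 100% = substrate without enzyme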
CRFBP-R2 agonist – agonists of CRF-BP/CRF-R2 complex, primary screen, cell-based, HEK293, calcium dye fluorescence, uHTS. calcium dye fluorescence (FLIPR); percent of saturating CRF peptide response. CRF-binding protein / CRF receptor 2 complex (human). activation, % at 13.2 µM. actives 0.46% (n = 350,000);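 active means activation of at least 50%, plus an integration ratio under a set limit after plate pattern correction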;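 further: plate controls were neutral control wells without compound for no effect and CRF at EC100 for full effect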
aDG glyco act – activators of alpha-DG glycosylation, primary screen, uHTS, Pro5-aDG cells, AlphaScreen | activation, % at 10 µM | alpha-DG glycosylation AlphaScreen (IIH6); 0% Pro5, 100% B10-LARGE cell signal | actives 0.22% (n = 360,000) | AID 624168, 2012;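 active means activation of at least 8% versus controls, or a plate z-score of at least 8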;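 further: Pro5 are CHO cells carrying HIG-tagged alpha-DG that lacks glycosylation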
PfGluPho conf – PfG6PD inhibitors, hit retest, confirmation, biochemical, fluorescence intensity, single concentration; shares compounds with PfGluPho inh; recombinant PfGluPho, NADPH-diaphorase-resazurin fluorescence; inhibition, % at 20 µM; actives 34% (n = 2,400); AID 504753, 2011;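 active means inhibition of at least 50% at 20 µM in any single replicate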;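 further: 0% = DMSO with substrate and 100% = DMSO lacking glucose-6-phosphate substrate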
Diaph ctr 10uM – diaphorase inhibitors and chemical oxidizers, confirmation, counter-screen for P. falciparum G6PD inhibitor project, biochemical, fluorescence intensity, 10 µM NADPH | shares compounds with PfGluPho inh | diaphorase-coupled resazurin reduction, NADPH 10 uM | inhibition, % at 20 µM | actives 39% (n = 820) | AID 504862, 2011;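 active means average inhibition reaching 50% or more with the compound at 20 µM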;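 further: resorufin red fluorescence formed as diaphorase reduces resazurin using NADPH; 0% = DMSO with enzyme and 100% = DMSO without enzyme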
Diaphorase 30uM – diaphorase inhibitors and chemical oxidizers, confirmation, counter-screen for P. falciparum G6PD inhibitor project, biochemical, fluorescence intensity, 30 µM NADPH | shares compounds with PfGluPho inh | Diaphorase/resazurin coupled assay, resorufin fluorescence | inhibition, % at 20 µM | actives 29% (n = 820) | AID 504863, 2011;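 active means inhibition averaging 50% or more, tested at 20 µM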;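 further: 0% = DMSO with enzyme and 100% = DMSO wells lacking diaphorase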
Starred values were filed as active, the others as inactive; x = not tested or not shown. A selection: hits, their analogues and other compounds. The true share with any hit is near 3.2%.

SMILES	Cardio protect	CRFBP-R2 block	PfGluPho inh	FAS TE block	CRFBP-R2 agonist	aDG glyco act	PfGluPho conf	others
CCNC(=O)C1CCCN(C(=O)c2cccc(Cl)c2)CC1 (stereo unspecified)	-9.3	x	x	-5.8	x	0.1	x
COc1ccc(NCc2cc3cc(OC)ccc3[nH]c2=O)cc1	99.0*	-21.0	72.5*	-12.2	6.0	0.0	26.1
O=C(N/N=C/c1cc2c(cc1[N+](=O)[O-])OCO2)c1ccccn1	5.7	33.9	72.3*	1.8	-3.3	0.2	20.1
O=C(N=Nc1c(O)[nH]c2ccccc12)c1ccccc1NS(=O)(=O)c1cccs1	4.6	11.2	62.4*	-9.2	-2.7	-0.1	11.9
O=C(NC1CCCc2ccccc21)c1cccc(F)c1 (stereo unspecified)	9.6	24.3	6.5	0.6	-1.5	0.0	x
CCCOc1nc(C)cc(COC)c1C(N)=O	-1.2	6.7	-9.3	-0.3	-1.3	0.1	x
CCCCC(=O)N/N=C/c1ccc(Sc2cccc3cccnc23)o1	-17.4	13.8	68.1*	5.0	-0.5	1.2	28.6
O=C(COc1cccc(C(F)(F)F)c1)N1CCN(c2ccc(O)cc2)CC1	-9.5	7.3	60.7*	4.7	0.1	0.3	0.9
CCOC(=O)/C(=C/Nc1ccc(F)cc1)[N+](=O)[O-]	0.4	1.1	1.9	-4.4	1.0	0.0	x
COCc1cc(=O)n2[nH]c(C(C)(C)C)cc2n1	5.7	5.4	61.0*	-3.3	-1.1	-0.1	48.4*	Diaph ctr 10uM=34.0;Diaphorase 30uM=28.4
COCCNC(=S)N1CCC(NC(=O)c2ccco2)CC1	0.8	-4.1	-0.2	-7.9	-3.4	-0.1	x
CCOC(=O)c1sc(NC(=O)C(C)C)c(C#N)c1C	-7.3	-62.1	68.1*	-8.9	3.0	-0.2	34.4
CC(O)C(NS(=O)(=O)c1ccc2ccccc2c1)C(=O)OCC(=O)Nc1ccccc1OC(F)F (stereo unspecified)	-0.2	-26.9	12.3	1.2	-2.2	0.0	x
Cc1ccc(N(O)C(C)(C)C)cc1	-3.2	-1.9	71.9*	-4.4	1.7	-0.2	8.4
Cc1cc(C(=S)N2CCOCC2)c(C)n1-c1ccc(Cl)cc1	9.3	10.3	27.6	0.3	0.8	0.0	x
O=C(NCCO)c1cc2ccccc2cc1O	1.0	-4.7	32.9	-2.9	1.7	-0.3	x
Cc1ccc(S(=O)(=O)SCCCSS(=O)(=O)c2ccc(C)cc2)cc1	-16.3	36.1	123.1*	-3.3	3.4	0.2	81.4*	Diaph ctr 10uM=-33.6;Diaphorase 30uM=-26.7
CCC(C)n1c(SCC(=O)NC2CCS(=O)(=O)C2)nc2ccccc2c1=O (stereo unspecified)	1.6	-6.4	-7.0	-6.7	-0.2	-0.3	x
COc1ccc(N(C(=O)Cn2nnc(-c3ccc(F)cc3)n2)C(C)C(=O)NC2CCCC2)cc1 (stereo unspecified)	0.9	11.2	-12.3	16.0	-1.5	0.0	x
O=C(O)c1cccc(NC(=S)N/N=C/c2ccccn2)c1	-0.4	6.7	67.7*	-4.7	-0.8	-0.4	43.9
C[C@H]1CCCCO[C@@H](CN(C)S(=O)(=O)c2ccc(F)cc2)[C@@H](C)CN([C@@H](C)CO)C(=O)c2cc(NC(=O)Nc3ccc4c(c3)OCO4)ccc2O1	-1.7	0.8	22.7	9.0	-0.8	-0.1	x
CCCCCCn1c(SCCCC)nc2c1c(=O)[nH]c(=O)n2C	-14.0	-51.7	-10.2	3.1	0.5	0.1	x
CC(C)=CCOc1c2ccoc2c(OCC=C(C)C)c2oc(=O)ccc12	-12.2	30.9	128.3*	30.9	-1.3	0.1	70.8*	Diaph ctr 10uM=63.2*;Diaphorase 30uM=59.1*
O=C(NC(=S)NCC1CCCO1)c1cccc([N+](=O)[O-])c1 (stereo unspecified)	-3.7	1.5	-0.8	1.0	0.3	0.0	x
COc1ccc(S(=O)(=O)N2CCC(C(=O)NN3CCCCC3)CC2)cc1	4.3	-2.3	-8.9	-7.3	0.6	0.4	x
SMILES	Cardio protect	CRFBP-R2 block	PfGluPho inh	FAS TE block	CRFBP-R2 agonist	aDG glyco act	PfGluPho conf	others
O=C(NCCn1cc(SCc2ccccc2)c2ccccc21)c1c(F)cccc1F	-15.9	-34.8	64.4*	30.9	4.3	0.1	-19.6
COc1ccc2[nH]c(=O)c(CNc3cccc(C)c3)cc2c1	31.4	-6.9	68.7*	-8.9	13.3	0.0	-1.7
CN1C[C@@H]2[C@@H]3C(=O)N(Cc4ccccc4)C(=O)[C@@H]3[C@](Cc3ccccc3)(C1=O)N2C(=O)c1ccc(Cl)cc1	2.0	-3.9	-6.7	-0.7	0.6	-0.2	x
CC1(C)CC(=O)C2=C(C1)NC(=S)C(C#N)C21CCCCC1 (stereo unspecified)	5.7	-2.3	76.4*	-0.6	-2.5	-0.3	18.0
COc1ccc(N2C(=O)C3NN=C(C(=O)OCc4ccccc4)C3C2=O)cc1 (stereo unspecified)	2.0	-6.1	0.2	-3.1	-0.6	-0.2	x
COC(=O)c1ccc(COc2nc(C)cc(C)c2C#N)o1	0.9	-1.3	-8.3	13.4	0.0	0.0	x
Cc1cc(N=NC(=O)c2ccccc2O)c2ccccc2c1O	-15.4	50.8*	64.3*	-2.9	25.9	-0.1	49.1*	Diaph ctr 10uM=19.5;Diaphorase 30uM=20.9
O=C1CC(N2CCN(c3ccc(O)cc3)CC2)C(=O)N1c1ccc2c(c1)OCO2 (stereo unspecified)	6.0	-1.6	59.8*	-8.4	1.5	-0.2	28.7
CCCCC1C(=O)N(c2ccccc2)N(c2ccc(O)cc2)C1=O (stereo unspecified)	-43.5	-14.3	77.8*	-1.5	1.6	-0.2	53.8*	Diaph ctr 10uM=-26.3;Diaphorase 30uM=-36.0
COCCOC(=O)c1c(C)n(C)c2ccc(OC(=O)c3c(OC)cccc3OC)cc12	46.4	5.3	59.5*	14.8	1.1	-0.3	25.6
Cc1ccc2c(c1)[nH]c1c(N3CCN(Cc4ccccc4)CC3)ncnc12	-20.7	-18.7	61.2*	8.2	-0.7	4.2	-21.9
Nc1c(C(=O)NCc2ccco2)sc2nc(N3CCOCC3)c3c(c12)CCCC3	25.2	2.1	66.3*	6.6	-0.9	-0.4	-0.7
C[C@]12CC[C@@H]3c4cc(O)c(O)cc4CC[C@H]3[C@@H]1CC[C@@H]2O	108.2*	-33.6	97.1*	-5.8	4.2	0.0	86.0*	Diaph ctr 10uM=28.2;Diaphorase 30uM=14.3
CCOCCCn1c(=N)c(C(N)=S)cc2c(=O)n3cccc(C)c3nc21	20.2	-8.4	63.8*	-6.9	5.4	0.4	7.5
O=C(N/N=C/c1cccc(Br)c1)C1CC(=O)N(c2ccccc2)C1 (stereo unspecified)	-3.5	-3.5	73.0*	3.0	-1.2	0.0	44.7
